Data published in PubChem BioAssay AID720553 (National Center for Advancing Translational Sciences (NCATS), 2013).
Among all 340,000 compounds or so, about 3,300 (0.97%) were called active.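 How the source made its calls: active means maximum activity change below -70%; inconclusive means maximum activity change from -70% to -50%; inactive means maximum activity change above -50%.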 Many of the other results were omitted from the sample, so actives are more common in it than they were.

test system: Potassium voltage-gated channel subfamily H member 2, brain isoform KCNH2 3.1 (human); experiment: qHTS for Inhibitors of KCHN2 3.1: Mutant qHTS; settings: U2OS KCNH2 3.1, thallium flux FluxOr; active compounds read low
Procedure, shortened: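 We transduce U2OS cells with the mutant 3.1 virus, culture them overnight, load FluxOr with Red40 quencher for 45 min, then add stimulation buffer and read kinetically for 2 min to derive a normalized rate constant.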
On the % scale 0 is the no-effect control and ±100 the full control effect.

SMILES	activity change
O=C(Cc1cccs1)Nc1nnc(SCc2ccc(F)cc2)s1	3.31% (inactive)
O=C(COc1ccc(Br)cc1)OCC(=O)c1ccc[nH]1	-1.12% (inactive)
O=C(CN1CCN(CC(=O)Nc2ccc3c(c2)OCO3)CC1)Nc1ccc(F)cc1	-109% (active)
C[C@H]1CN([C@@H](C)CO)C(=O)c2cc(-c3cccc(F)c3)cnc2O[C@@H]1CN(C)S(C)(=O)=O	8.27% (inactive)
Cc1ccc(-c2ccc(C3=CC(=O)CC(C)(C)C3=O)cc2)cc1	-9.04% (inactive)
CC1(c2cccc(N)c2)OCCO1	-12.6% (inactive)
O=C(COC(=O)c1cncc(Br)c1)Nc1ccc(S(=O)(=O)N2CCOCC2)cc1	-6.79% (inactive)
CCOC(=O)N1CCN(CC(=O)Nc2ccc(F)cc2)CC1	-43.8% (inactive)
CCC(C)(C)n1nnnc1C(c1ccccc1OC)N1CCSCC1 (configuration not stated)	-86.1% (active)
CCc1c(N=O)c(-c2ccccc2)n(O)[n+]1[O-]	-12.8% (inactive)
CC(C)CC1C(=O)N(Cc2cn(Cc3ccco3)nn2)CCS(=O)(=O)N1Cc1ccc(-c2ccc(Cl)c(Cl)c2)cc1 (configuration not stated)	-7.55% (inactive)
CNC(=O)CSc1nnc(CCc2ccccc2)n1-c1ccccc1	-7.79% (inactive)
O=C(CCCN1CCc2[nH]c3ccc(F)cc3c2C1)c1ccc(F)cc1	-92% (active)
COc1ccc(CN2CCC(n3nccc3NC(=O)CCCc3ccccc3)CC2)cc1C	-86.2% (active)
Cc1csc(SCC(=O)Nc2ccc(C)c(S(=O)(=O)N(C)C)c2)n1	-4.71% (inactive)
O=Cc1cn(CCOc2ccc(F)cc2)c2ccccc12	-5.46% (inactive)
CNS(=O)(=O)c1ccc2c(c1)[nH]c(=S)n2C	9.63% (inactive)
CCN(CC)C(=O)C1=C(C)N(Cc2ccc(OC)cc2)C(=O)C(CC(=O)NCc2ccco2)C1 (configuration not stated)	22.6% (inactive)
Cc1ccc(S(=O)(=O)N2C[C@@H](C)[C@]3(C2)[C@H](O)[C@H](OC(=O)NCc2ccccc2)C[C@H]2C(=O)N(c4ccccc4)C(=O)[C@H]23)cc1	5.25% (inactive)
Cc1ccc(S(=O)(=O)/N=C2\C=C(NS(=O)(=O)c3ccc(C)cc3)C(=O)c3ccccc32)cc1	17.4% (inactive)
Cc1ccc(S(=O)(=O)N2C[C@]3(O)C[C@@H]4C(=O)N(c5ccccc5)C(=O)[C@@H]4C[C@]3(OC(=O)NC3CC3)C2)cc1	-5.83% (inactive)
CNC(=O)C[C@H]1C(=O)N(c2ccc(OC)cc2)C[C@@H]1Cc1ccccc1	6.56% (inactive)
CC1CN(C(=O)CCC(=O)NCCCN2CCC(Cc3ccccc3)CC2)c2cc(Cl)ccc2O1 (configuration not stated)	-84.9% (active)
CC[C@]1(C(=O)OC)[C@H]2C(=O)N(Cc3ccccc3)C(=O)[C@H]2[C@H]2CN=C(SCc3ccc(C#N)cc3)N21	4.34% (inactive)
CC(OC(=O)c1cccnc1Cl)C(=O)NC1CCCCC1 (configuration not stated)	22.3% (inactive)
C[C@@H]1CN([C@@H](C)CO)C(=O)CCCn2nncc2CO[C@@H]1CN(C)S(=O)(=O)c1ccc(-c2ccccc2)cc1	8.36% (inactive)

SMILES	activity change
CCOC(=O)c1cc(-c2sc(NC(=O)c3ccccc3)nc2C)n(CCO)n1	-0.33% (inactive)
CNc1nc(Nc2ccc(C)c(Cl)c2)nc(N)c1[N+](=O)[O-]	6.15% (inactive)
COC(=O)N(C)C[C@@H]1OCc2cnnn2CCCC(=O)N([C@@H](C)CO)C[C@@H]1C	5.22% (inactive)
CNC(=O)c1ccc(CN(C)C(=O)c2cc(C3CC3)nc3c2cnn3C(C)C)cc1	6.55% (inactive)
CCOc1ccc(S(=O)(=O)N2CCC(c3ccccc3)CC2)cc1C(=O)O	-0.0458% (inactive)
C=CCN1CCN(c2ccncc2S(=O)(=O)N2CCN(C)CC2)CC1	-3.97% (inactive)
Cc1ccccc1Nc1nc(N)nc(CN2CCN(c3ccccn3)CC2)n1	-0.0863% (inactive)
Cc1noc(C)c1S(=O)(=O)N(C)C[C@H]1OCCCC[C@@H](C)Oc2ccc(NC(=O)CCCN(C)C)cc2C(=O)N([C@H](C)CO)C[C@@H]1C	18.2% (inactive)
O=C1c2ccccc2C(=O)c2c1cccc2N1CCN(Cc2ccccc2)CC1	-89.4% (active)
CCOc1ccc(C2c3[nH]c4ccccc4c3CCN2Cc2cccn2-c2ncccn2)cc1 (configuration not stated)	-73.3% (active)
COc1ccc(-c2c(C#N)cnc(C)c2C)c(O)c1OC	1.89% (inactive)
CCN(C(=O)COC(=O)CCOc1cccc(C)c1)c1c(N)n(Cc2ccccc2)c(=O)[nH]c1=O	11.4% (inactive)
C[C@H]1CN([C@@H](C)CO)S(=O)(=O)c2ccc(Br)cc2O[C@H]1CN(C)C(=O)c1cnccn1	10.6% (inactive)
Cc1ccc([C@H]2C[C@H](O)[C@@H](n3cc(COC(=O)c4ccccc4)nn3)CN2C(=O)C2CCCCC2)cc1	-7.68% (inactive)
C[C@H]1Cn2cnc(C(=O)N[C@H](C)c3ccccc3)c2C(=O)N1	-8.17% (inactive)
C[C@@H]1CN([C@H](C)CO)C(=O)CCCn2nncc2CO[C@@H]1CN(C)S(=O)(=O)c1cccc(C#N)c1	-103% (active)
CCCNC(=O)c1ccc(N2CCC3(CC2)CC(c2cccc(Br)c2)=NO3)c(NC(=O)c2ccco2)c1	-83.4% (active)
COc1ccc(CN2CN(C3CCCC3)CSC2=S)cc1	-9.2% (inactive)
O=C(O)CCCN1C(=O)c2ccccc2Sc2ncccc21	-3.66% (inactive)
O=C1CCC(=O)N1CCC(=O)N(C(=O)NC1CCCCC1)C1CCCCC1	-16.1% (inactive)
CC[C@]1(C(=O)OC)[C@H]2C(=O)N(Cc3ccccc3)C(=O)[C@H]2[C@H]2CN=C(SCc3ccc(Cl)cc3)N21	-98.8% (active)
C=CCOc1cccc(C2C(C(=O)c3ccc(C)o3)=C(O)C(=O)N2CCN2CCOCC2)c1 (configuration not stated)	-2.42% (inactive)
N#CCCC(C#N)(c1cccnc1)N1CCOCC1 (configuration not stated)	7.47% (inactive)
COC(=O)c1cccc(NC(=O)CN2CCC(NC(=O)c3cc(OC)c(OC)c(OC)c3)CC2)c1	-11.4% (inactive)
CCCCCCN1C[C@H](O)[C@@H](n2cc(C3CC3)nn2)C[C@@H]1c1ccc(Cl)cc1	-39.7% (inactive)
O=C(CN1CCN(C(=O)c2cccc(F)c2)CC1)Nc1ccccc1F	-0.253% (inactive)
